Hits are enriched below; roughly 21% of the tested compounds scored in any of these assays.
Shiga inhibitor – inhibitors of Shiga toxin in Vero cells; inhibition, % at 38.7 µM; Vero cells, Shiga toxin protein synthesis inhibition reporter; 9.2% of 290,000 active; in the data active = inhibition mostly above about 28%, no sharp cut-off; inactive = mostly below about 43%; note: 0% is about no effect
SARS PLP yeast – SARS-CoV PLP inhibition in yeast. Potency, µM (doses to about 32.9 µM), inactives show top-dose activity, positive = growth rescue, usual class: activators. S. cerevisiae expressing SARS-CoV PLpro, growth rescue. AID 485353. 0.19% of 330,000 active; calls by dose curve; note: potency is the fitted concentration of half-maximal effect; 0% is about no effect; nearly all actives have a fitted effect of over 55% in size
Pf growth 48h – P. falciparum growth inhibition at 48 hours (one generation). P. falciparum luciferase growth in erythrocytes, 48 h. AID 504832. 5.9% of 310,000 active. Potency, µM (titrated, usually from 28.7 µM), for the others: top-dose activity change, negative = inhibition, actives largely listed as inhibitors; note: potency is the fitted concentration of half-maximal effect; % is set by controls: 0 for no effect and ±100 for the full control effect
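A one-generation exposure of luciferase-tagged malaria parasites in RPMI 1640/Albumax erythrocyte culture, 37 C and 5% CO2. Inhibition is inferred from decreased luminescence after adding detection reagent.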
CHX counter – affects cycloheximide protein synthesis inhibition readout, counter-screen | max response, % | cell reporter, cycloheximide protein synthesis inhibition counterscreen | 12% of 300,000 active | AID 2314; in the data active = max response mostly above about 13%, no sharp cut-off; inactive = mostly below about 14%; note: read at 38.3 µM for the half of the compounds with a filed dose; 0% is about no effect
Pf growth 96h – inhibits malaria parasite growth, 96 h; P. falciparum luciferase reporter growth, 96 h; Potency, µM (top dose mostly 28.7 µM), for the others: at the highest dose activity change, negative = inhibition, usual class: inhibitors; AID 504834; 6.9% of 320,000 active; note: potency is the fitted concentration of half-maximal effect; % is set by controls: 0 for no effect and ±100 for the full control effect
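Two parasite generations (96 h, 37 C, 5% CO2) of compound exposure in infected erythrocytes (0.05% parasitemia, 2% hematocrit). Luciferase-reporter P. falciparum; decreased luminescence indicates inhibited growth, aimed at apicoplast-acting delayed death.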
NS1 function inh – inhibitors of influenza NS1 protein function; Potency, µM (series often up to 46.1 µM), without a hit: top-dose activity, positive = more growth; 0.4% of 270,000 active; AID 2326; calls by dose curve; note: potency is the fitted concentration of half-maximal effect; actives are rising curves; nearly all actives have a fitted effect of over 50% in size
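Recovery from NS1-induced slow growth read by OD600 in budding yeast switched to galactose assay medium (pH 6.0, -URA) at 1:100 dilution. Compound 23 nl per well; the matching strain lacking NS1 serves as control.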
The depositor's hits bear a star; ? = inconclusive; / = no result given; [ ] = remark or other dose. Unless noted, calls come from the whole dose curve; as a rule, active = well fitted inhibition curve with a large enough effect; inconclusive = small, poorly fitted or top-dose-only effect, or another doubt; inactive = no such curve, though single readings can be large or run the other way.

SMILES	Shiga inhibitor	SARS PLP yeast	Pf growth 48h	CHX counter	Pf growth 96h	NS1 function inh
COc1cc2c(=O)n(-c3ccc(C)cc3)c(=O)n(CC(=O)c3ccc4c(c3)OCO4)c2cc1OC	11	7%	12µM*	2	38%	-15%
O=C(N/N=C\c1c(F)c(F)c(F)c(F)c1F)c1ccc(-c2ccccc2)cc1	-5	-7%	-35%	5	?	9%
CC(=O)c1cc(C(=O)N2CCc3c([nH]c4ccccc34)C2CC(C)C)[nH]n1 (configuration not stated)	11	0%	?	-1	9.3µM*	-4%
Cc1ccc(C(=O)NNC(=O)Cc2ccccc2)cc1	75	4%	/	28*	41%	1%
Cc1ccc(CNC(=O)C2CCC(=O)N(CCc3ccc(Cl)cc3)C2)s1 (configuration not stated)	-5	0%	6%	15	?	-11%
O=C(CSc1ccc(-c2nc3ccccc3[nH]2)cn1)Nc1ccc(S(=O)(=O)NC2CC2)cc1	-3	9%	0%	11	-20%	-14%
COc1ccccc1C(=O)NCCOc1ccc(C)c(C)c1	39*	1%	?	25*	40%	17%
CSc1ccccc1NC(=O)C1CC(c2ccccc2O)=NO1 (configuration not stated)	93*	1%	-6%	41*	/	-11%
Cc1sc2ncn(/N=C/c3cn(-c4ccccc4)nc3-c3ccccc3)c(=O)c2c1C	6	/	/	6	/	/
O=C(NC1CCCCNC1=O)c1ccco1 (configuration not stated)	-1	-1%	-7%	1	22%	-1%
CCOc1ccc(OCCSc2nc3ccccc3o2)cc1	26	-15%	25%	15*	/	-30%
COc1cc(Cl)ccc1OCc1cc(C(=O)N[C@H]2CCCCNC2=O)no1	62*	2%	16%	36*	19%	-2%
Cc1cc(C(=O)COC(=O)CC2Sc3ccccc3NC2=O)c(C)n1-c1ccc2c(c1)OCO2 (configuration not stated)	37	-2%	-9%	27*	-12%	?
COc1ccc(S(=O)(=O)N2CCCCC2)cc1NC(=O)CCCNC(=O)c1ccc(Cl)cc1	/	0%[6.58 µM]	?	/	?	/
O[C@@H](COc1ccc(Cl)cc1Cl)CN1CCCC1	/	/	/	/	/	-3%
Cc1ccc(S(=O)(=O)CCc2nnc(N)s2)cc1	-6	?	37%	-2	?	-9%
CON(C)S(=O)(=O)c1cccc(C(=O)Oc2ccc(N(C)S(=O)(=O)c3ccccc3)cc2)c1	-2	-1%	7%	-2	-5%	23%
Cc1ccccc1-n1c(=O)cc(NCC2CCCO2)[nH]c1=O (configuration not stated)	5	19%	-6%	-1	6.6µM*	6%
COc1ccccc1C(=O)Nc1nc(-c2cccs2)c(NC(C)=O)s1	57*	11%	91%	30*	330%	3%
O=C(COC(=O)CCc1ccccc1)Nc1cc(S(=O)(=O)N2CCOCC2)ccc1N1CCCC1	4	-4%	?	8	0%	-8%
CN(C)CCCNC(=O)/C(=C/c1ccc(-c2ccc([N+](=O)[O-])cc2)o1)NC(=O)c1ccccc1	20	-1%	?	-2	?	-7%
CC1CC2c3cccc(C(=O)O)c3C(=O)N2c2ccc(Cl)cc21 (configuration not stated)	-4	-4%	4%	14	14%	/
CCOc1ncccc1C(=O)NNC(=O)c1ccc(NS(=O)(=O)c2cccs2)cc1	/	-5%	2%	/	13%	/
CCn1c(SCC(=O)OC)nc2cc(S(=O)(=O)N3CCOCC3)ccc21	/	/	-14%	/	-10%	/
CC1CC(C)CN(C(=O)C(C)N(C)CC(=O)Nc2ccc(Cl)cc2)C1 (configuration not stated)	-14	-1%	2%	-7	18%	/
Cc1cc(N)n(-c2ccccc2)n1	21	4%	12%	13	199%	?
CCn1c(SCC(=O)OC(C)C)nnc1-c1ccccc1	7	-1%	12%	-3	63%	4%
CN(C)c1ccc(NC(=S)NCC2CCCO2)cc1 (configuration not stated)	39*	20%	78%	42*	155%	5%

Source: PubChem (National Center for Advancing Translational Sciences (NCATS))
